Shiga toxin inh = Shiga toxin inhibition; Vero cells, Shiga toxin protein synthesis inhibition reporter; inhibition, % at 38.7 µM; actives 9.2% (n = 290,000); AID 2315; in the data active = inhibition mostly above about 28%, no sharp cut-off; inactive = mostly below about 43%; also: 0% is about no effect
CHX counter = affects cycloheximide protein synthesis inhibition readout, counter-screen | actives 12% (n = 300,000) | cell reporter, cycloheximide protein synthesis inhibition counterscreen | max response, %; in the data active = max response mostly above about 13%, no sharp cut-off; inactive = mostly below about 14%; also: read at 38.3 µM for the half of the compounds with a filed dose; 0% is about no effect
Pf growth 96h = inhibits malaria parasite growth, 96 h | Potency, µM (doses to about 28.7 µM), for inactives: at the highest dose activity change, negative = inhibition, actives largely listed as inhibitors | actives 6.9% (n = 320,000) | P. falciparum luciferase reporter growth, 96 h; also: potency is read from the fitted curve at half-maximal effect; % is scaled to controls: 0 for no effect and ±100 for the full control effect
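Parasite growth measured via integrated firefly luciferase reporter in P. falciparum. Infected erythrocytes at 2% hematocrit, 0.05% parasitemia final were treated 96 hours at 37 C under 5% CO2, and luminescence was read.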
HCMV antiviral = blocks human cytomegalovirus replication; activity change, negative = inhibition, % at 57.5 µM; actives 4.5% (n = 410,000); AID 1259415; HFF cells, HCMV-luciferase reporter, 72 h; active compounds read low; in the data active = activity change below about -60%; inconclusive = no clear call, values can overlap the other calls; inactive = above about -39%; also: % is scaled to controls: 0 for no effect and ±100 for the full control effect
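Human foreskin fibroblasts infected with luciferase-reporter HCMV at MOI 1 PFU/cell, compounds at two doses. Luciferase measured 72 h post infection; normalized to buffer-only basal and Salinomycin (10uM) controls.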
Pf growth 48h = inhibits P. falciparum growth in the first generation, 48 h | P. falciparum luciferase growth in erythrocytes, 48 h | Potency, µM (series often up to 28.7 µM), inactives show at the top dose activity change, negative = inhibition, actives largely listed as inhibitors | actives 5.9% (n = 310,000) | AID 504832; also: potency is read from the fitted curve at half-maximal effect; % is scaled to controls: 0 for no effect and ±100 for the full control effect
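Firefly luciferase activity from engineered P. falciparum reports growth; inhibitors lower the luminescent signal. Cultures contained 2% hematocrit erythrocytes at 0.1% final parasitemia.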
HCV inh = inhibitors of hepatitis C virus infection; Huh7.5.1 HCVcc-Cre infection, luciferase reporter, 44 h; Potency, µM (highest dose often 41.8 µM), inactives show at the highest dose activity change, negative = inhibition, usual class: inhibitors; actives 3.4% (n = 340,000); AID 651820; also: potency is read from the fitted curve at half-maximal effect; % is scaled to controls: 0 for no effect and ±100 for the full control effect
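A cell-based infection assay in which seeded cells (1,000 per well) receive test compound after 4 h, are inoculated with HCVcc-Cre at approximately 0.5 moi, and are incubated 44 h before luminescence detection.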
* marks the source's active call; other numbers are inactive results; [ ] = another dose, or the depositor's remark. In the library only some 21% were active in any assay of this set; here they are far more common. Unless noted, calls follow the shape of the dose curve; as a rule, active = well fitted inhibition curve with a large enough effect; inconclusive = small, poorly fitted or top-dose-only effect, or another doubt; inactive = no such curve, though single readings can be large or run the other way.

What do the screens show for `COC(=O)c1ccc(NC(=O)Nc2ccc3c(c2)nc(C)n3C)cc1`?
Shiga toxin inh: 68*; CHX counter: 15*; Pf growth 96h: 19%; HCMV antiviral: inconclusive; Pf growth 48h: inconclusive; HCV inh: -26%

How did O=C1/C(=C/c2ccc3c(c2)OCO3)SC(=S)N1CCC(=O)N(CCO)c1ccccc1 do in these assays?
HCMV antiviral: -68*

Results for COc1ccccc1NC(=O)C(C)OC(=O)C1CC(=O)N(Cc2ccco2)C1 (stereo not drawn) ?
HCMV antiviral: -18

How did Cc1cc(S(=O)(=O)/N=C(\N)c2ccc(C(N)=O)cc2)cc(C)c1F do in these assays?
Shiga toxin inh: -6; CHX counter: -2; Pf growth 96h: 3%; HCMV antiviral: 3; Pf growth 48h: 3%; HCV inh: 5%

What do the screens show for `O=C(NC(NC(=S)Nc1ccccc1Cl)C(Cl)(Cl)Cl)c1cccc(Cl)c1` (stereo not drawn)?
Shiga toxin inh: -12; CHX counter: 2; Pf growth 96h: 71%; HCMV antiviral: -99*; Pf growth 48h: inconclusive; HCV inh: inconclusive

How did CCOC(=O)CSc1nc(N2CCOCC2)c2c(c1C#N)CC(C)(C)OC2 do in these assays?
Shiga toxin inh: -7; CHX counter: -7; Pf growth 96h: inconclusive; HCMV antiviral: 17; Pf growth 48h: -11%[0.00184 µM]; HCV inh: -27%

What do the screens show for `COc1cc(/C=C/CNC[C@H]2O[C@@H](n3cnc4c(=O)[nH]c(N)nc43)[C@H](O)[C@@H]2O)ccc1O`?
HCMV antiviral: -5

What do the screens show for `CC(=O)Nc1ccc(Nc2cc(C)c3ccccc3n2)cc1`?
Shiga toxin inh: 61; CHX counter: -3; Pf growth 96h: inconclusive; HCMV antiviral: -3; Pf growth 48h: -8%; HCV inh: -21%

Results for CC1CN(C/C(=N\O)C23CC4CC(CC(C4)C2)C3)CC(C)O1 (stereo not drawn) ?
Shiga toxin inh: 3; CHX counter: -1; Pf growth 96h: -26%; HCMV antiviral: -21; Pf growth 48h: -3%; HCV inh: 12%

How did COc1cccc(/C=C(\C#N)C(=O)Nc2ccc(NC(C)=O)cc2)c1OC do in these assays?
HCMV antiviral: 39

Results for Cc1noc(C)c1-c1nc(CS(=O)(=O)c2ccc(F)cc2)no1 ?
Shiga toxin inh: 9; CHX counter: 4; Pf growth 96h: 46%; HCMV antiviral: 25; Pf growth 48h: 73%; HCV inh: -2%

Results for Cc1ccc(Cn2nnc3c(=O)[nH]c(C4CCN(S(=O)(=O)c5ccccc5F)CC4)nc32)cc1 ?
Shiga toxin inh: 3; CHX counter: -4; Pf growth 96h: 4%; HCMV antiviral: -21; Pf growth 48h: -13%; HCV inh: inconclusive

What do the screens show for `Cc1ccc2nc(NC(=O)CCNS(=O)(=O)c3ccc(Br)s3)sc2c1`?
Shiga toxin inh: 67; CHX counter: 26*; Pf growth 96h: 64%; HCMV antiviral: 6; Pf growth 48h: 80%; HCV inh: 8%

Results for COc1cccc(/C=N/NC(=O)CNC(=O)c2ccncc2)c1O ?
Shiga toxin inh: -3; CHX counter: -3; Pf growth 96h: 20%; HCMV antiviral: -15; Pf growth 48h: 3%; HCV inh: 12%

What do the screens show for `COc1cc(/C=C/c2cc[n+](C)cc2)ccc1OCC(=O)Nc1ccc(Cl)c(Cl)c1`?
Shiga toxin inh: 28; CHX counter: 4; Pf growth 96h: -20%; HCMV antiviral: -91*; Pf growth 48h: inconclusive; HCV inh: -1%

How did COc1ccccc1-n1cnc2cc(C(=O)NC3CCCC3)ccc21 do in these assays?
Shiga toxin inh: 19*; CHX counter: 2; Pf growth 96h: inconclusive; HCMV antiviral: 13; Pf growth 48h: inconclusive; HCV inh: -3%

How did CCOC(=O)c1c(-c2ccc(OC)cc2)oc2ccc(OCC(N)=O)cc12 do in these assays?
Shiga toxin inh: -4; CHX counter: 1; Pf growth 96h: -2%; HCMV antiviral: -10; Pf growth 48h: -9%; HCV inh: 2.2µM*

How did O=C(Nc1ccc(N2CCOCC2)cc1)c1cccc(S(=O)(=O)N2CCCC2)c1 do in these assays?
Shiga toxin inh: -6; CHX counter: 1; Pf growth 96h: -22%; Pf growth 48h: -22%; HCV inh: 6.3µM*

Results for O=c1cc(NCCO)c2ccccc2o1 ?
Shiga toxin inh: -2; CHX counter: -3; Pf growth 96h: 34%; HCMV antiviral: 40; HCV inh: 18%

What do the screens show for `CC1(C)CSC(=NCCc2ccccc2)N1C(=O)c1ccc(C#N)cc1`?
Shiga toxin inh: -3; CHX counter: 4; Pf growth 96h: -24%; HCMV antiviral: inconclusive; Pf growth 48h: 13%; HCV inh: -1%

How did CN(C)c1ccnc(Oc2ccc(Cl)cc2)c1C#N do in these assays?
Shiga toxin inh: 127*; CHX counter: 69*; Pf growth 96h: inconclusive; HCMV antiviral: 42; Pf growth 48h: 41%; HCV inh: -22%

How did O=S(=O)(c1ccc(Br)cc1)N1CCCc2ccccc21 do in these assays?
Shiga toxin inh: -7; CHX counter: 12*; Pf growth 96h: inconclusive; HCMV antiviral: -7; Pf growth 48h: 0%; HCV inh: inconclusive

How did CS(=O)(=O)NN1C(=O)c2ccccc2NC1c1ccccc1 (stereo not drawn) do in these assays?
Shiga toxin inh: 34*; CHX counter: 25*; Pf growth 96h: inconclusive; HCMV antiviral: -3; Pf growth 48h: 8%; HCV inh: 3%

What do the screens show for `CCNC1CCC(Nc2ccnc3cc(Cl)ccc23)CC1` (stereo not drawn)?
HCMV antiviral: 5; HCV inh: 13µM*

How did NC(=O)C1=C[C@@H](c2ccc(Br)cc2)C[C@@H](OCCCCO)O1 do in these assays?
Shiga toxin inh: 19; CHX counter: 7.8*; Pf growth 96h: 0%; HCMV antiviral: inconclusive; Pf growth 48h: 0%; HCV inh: 9%

Results for CCC(C)c1ccccc1NC(=O)c1cc2cccc([N+](=O)[O-])c2[nH]1 (stereo not drawn) ?
Shiga toxin inh: 32; CHX counter: 39*; Pf growth 96h: 2.9µM*; HCMV antiviral: inconclusive; Pf growth 48h: inconclusive; HCV inh: inconclusive

How did O=C(CNc1ccccc1)N/N=C/c1ccc([N+](=O)[O-])o1 do in these assays?
Shiga toxin inh: 19; CHX counter: 1; Pf growth 96h: 2.6µM*; HCMV antiviral: -82*; Pf growth 48h: 3.7µM*; HCV inh: inconclusive

What do the screens show for `COc1ccc(CCNC(=O)CCn2c(=O)c3cccn3c3ccc(F)cc32)c(OC)c1OC`?
Shiga toxin inh: -3; CHX counter: -10; Pf growth 96h: -8%; HCMV antiviral: -14; Pf growth 48h: inconclusive; HCV inh: inconclusive

What do the screens show for `O=C(Nc1ccc([N+](=O)[O-])cc1)c1cc(Cl)sc1Cl`?
Shiga toxin inh: 27*; CHX counter: 17; Pf growth 96h: inconclusive; HCMV antiviral: 33; Pf growth 48h: 17%; HCV inh: -13%

High-throughput results deposited in PubChem BioAssay by National Center for Advancing Translational Sciences (NCATS).
